Inconclusive results are not listed. A call without a number means that no potency is given here. Calls of active or inactive are those of the source. Calls follow the shape of the dose curve; as a rule, active = well fitted inhibition curve with a large enough effect; inconclusive = small, poorly fitted or top-dose-only effect; inactive = no such curve, though single readings can be large or run the other way. Where a SMILES comes first, the peptide text is derived from it. [ ]: non-standard residue; d: D form. dPhe(4-Cl) = N[C@H](Cc1ccc(Cl)cc1)C(=O)O; d2Nal = N[C@H](Cc1ccc2ccccc2c1)C(=O)O; dCit = NC(=O)NCCC[C@@H](N)C(=O)O; d3Pal = N[C@H](Cc1cccnc1)C(=O)O
Potency is read from the fitted curve at half-maximal effect.

This experiment concerns Zika virus NS2B-NS3 protease (linked construct). The experiment is described as follows: Primary screen NINDS Rhodamine qHTS for Zika virus inhibitors (AID 1347160). Also: nearly all actives have a fitted effect of over 55% in size. To be noted: purified NS2B-NS3 protease, Rhodamine110 substrate fluorescence; series mostly up to 57.1 µM. The method in brief:
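Rhodamine110-peptide cleavage (1.5 µM substrate) by 25 nM linked NS2B-NS3 enzyme at pH 8.0 (Tris, Tween 20), after 15 min RT preincubation with compounds; 15-min fluorescence change normalized to controls and Hill-fitted.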
For orientation: In qHTS, concentration-response curves come from the screen itself.
For `C[C@@]12C[C@]3(O)O[C@H](O1)[C@]1(COC(=O)c4ccccc4)[C@H]3C[C@@]12O[C@@H]1O[C@H](CO)[C@@H](O)[C@H](O)[C@H]1O`, the Potency result was “inactive”.

With `C=CC1C(OC2OC(CO)C(O)C(O)C2O)OC=C(C(=O)OC)C1CC(=O)OCC1C(C)C(O)CC1C(CO)COC(=O)CC1C(C(=O)O)=COC(OC2OC(CO)C(O)C(O)C2O)/C1=C\C` (stereo not given), the Potency entry was “inactive”.

Consider `Cn1nnc(-c2ccc(-c3ccc(N4C[C@H](COP(=O)(O)O)OC4=O)cc3F)cn2)n1`, for which the Potency entry is “inactive”.

Take `CC(=O)O[C@H]1CC[C@H](C)[C@@]2(C)[C@H](OC(C)=O)c3c(C)coc3C(=O)[C@H]12`: the Potency entry is “inactive”.

As to `O=[N+]([O-])c1cn2c(n1)OCC(OCc1ccc(OC(F)(F)F)cc1)C2` (stereo not given), the Potency entry is “inactive”.

With `O=C1OCc2cc3cccc(O[C@@H]4O[C@H](CO)[C@@H](O)[C@H](O)[C@H]4O)c3c(O)c21`, the Potency was 11.2 µM (active).

As for `O=C1OCC(c2ccccc2)=C1Cc1ccccc1`, the Potency entry is “inactive”.

Regarding `CC1=CC(=O)CC(C)(C)[C@@]1(O)CC[C@@H](C)O[C@@H]1O[C@H](CO)[C@@H](O)[C@H](O)[C@H]1O`, the Potency entry was “inactive”.

In the case of `CC1CCCCN1S(=O)(=O)c1ccc(N2CCCC2=O)cc1` (stereo not given), the Potency result was “inactive”.

With `C=CC(C)(O)CC/C=C(\C)C(=O)OC1C(O)C(CO)OC(OC(=O)C23CCC(C)(C)CC2C2=CCC4C5(C)CCC(OC6OC(COC7OCC(OC(C)=O)C(O)C7OC7OC(COC(C)=O)C(O)C(O)C7O)C(O)C(O)C6O)C(C)(C)C5CCC4(C)C2(C)C(O)C3O)C1OC1OCC(OC2OCC(O)C(OC3OCC(O)C(O)C3O)C2O)C(O)C1O` (stereo not given), the activity change, negative = inhibition was 18.5% [at 10.7 µM] (inactive).

Turning to `CC1(C)C2CC=C(COC3OC(COC4OCC(O)(CO)C4O)C(O)C(O)C3O)C1C2` (stereo not given), the Potency entry was “inactive”.

Take `CC(=O)N[C@H](Cc1ccc2ccccc2c1)C(=O)N[C@H](Cc1ccc(Cl)cc1)C(=O)N[C@H](Cc1cccnc1)C(=O)N[C@@H](CO)C(=O)N[C@@H](Cc1ccc(O)cc1)C(=O)N[C@H](CCCNC(N)=O)C(=O)N[C@@H](CC(C)C)C(=O)N[C@@H](CCCN=C(N)N)C(=O)N1CCC[C@H]1C(=O)N[C@H](C)C(N)=O` (Ac-[d2Nal][dPhe(4-Cl)][d3Pal]SY[dCit]LRP[dA]-NH2): the Potency result was “inactive”.

As to `COc1ccc(CC2C(=O)NC(C)C(=O)N(C)C3Cc4ccc(cc4)Oc4cc(ccc4OC4OC(CO)C(O)C(O)C4O)CC(C(=O)NC(C)C(=O)NC(C)C(=O)N2C)N(C)C3=O)cc1` (stereo not given), the Potency entry is “inactive”.

Regarding `C=CC(=O)Nc1cccc(Nc2nc(Nc3ccc(N4CCN(C(C)=O)CC4)cc3OC)ncc2C(F)(F)F)c1`, the Potency result was “inactive”.

`CC(=O)O[C@@H](CO[C@@H]1O[C@H](CO)[C@H](O)[C@H](O)[C@H]1O)[C@]1(C)C=C2CC[C@@H]3C(C)(C)[C@@H](O)CC[C@@]3(C)[C@@H]2CC1`: the Potency result is “inactive”.

For the origin of these results see PubChem BioAssay (NCATS).
